# Experiment: JC-1 mitochondrial potential readout, lung cancer cells – cell-based, A549, JC-1 fluorescence, basal, 24 h, 100 nL, profiling panel (AID 1138);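 also: A549 lung adenocarcinoma cells under basal conditions with no added stimulus; test concentration not given here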
# Conditions: higher = more signal
row,SMILES,z-score
1,Cc1ccc(S[C@]2(C(=O)NC3CC3)CC(=O)N(Cc3cc(C(F)(F)F)cc(C(F)(F)F)c3)[C@@H]2c2ccc(CO)cc2)cc1,0.232
2,O=C/C=C/c1ccccc1Cl,0.653
3,COC(=O)[C@@]1(Cc2ccccc2N=[N+]=[N-])N=C(c2ccc(OCCCO)cc2)O[C@H]1c1ccccc1CN=[N+]=[N-],1.02
4,COC(=O)C(CC#Cc1ccc2c(c1)[C@]1(C(=O)N2)[C@H](C(=O)N2CCCCCCC2)[C@H]2C(=O)O[C@H](c3ccccc3)[C@H](c3ccccc3)N2[C@@H]1c1ccc(O)cc1)C(=O)OC,-1.03
5,C=CCC(OC(C)=O)[C@@H]1[C@@H](N(Cc2cccc3ccccc23)C(=O)c2ccc(C)cc2)c2cc(OCCCO)ccc2N1C(=O)c1ccc(-c2ccccc2)cc1 (stereo not given in full),2.6
6,CCOC(=O)C[C@H]1[C@H](OC(=O)c2ccccc2-c2ccccc2)[C@@H](NC(=O)C2CCCCC2)c2cc(OCCCO)ccc2N1C(=O)c1ccccc1,1.33
7,CC(C)CNC(=O)[C@@]1(C)c2ccccc2C(=O)N(Cc2ccc(OC(F)(F)F)cc2)[C@H]1c1ccc(CO)cc1,0.209
8,C=CC[C@]1(C(=O)O)N=C(c2ccc(OCCCO)cc2)O[C@H]1c1ccccc1,-0.124
9,O=C1OCC=C[C@H]2OC34C=CCN(Cc5ccccc5)C(=O)[C@H]3N(CCO)C(=O)[C@@H]4[C@@H]12 (stereo not given in full),-0.0233
10,CO[C@@H]1COC(=O)CC=C[C@@H](C)[C@H](OC)COC(=O)CC=C[C@H]1C,1.77
11,CO[C@H]1COC(=O)[C@@H](C)COC(=O)[C@H](Cc2ccccc2)NC(=O)CC=C[C@H]1C,1.04
12,CN(C)c1ccc(C(O)C2C=CC3C(=O)NC(=O)C3N2Nc2ccc(Cl)cc2Cl)cc1 (stereo not given),0.587
13,COc1ccc([Si](C)(C)[C@H]2[C@H](CCO)O[C@@]3(C(=O)N(Cc4ccccc4)c4ccc(N5C(=O)c6cccc7cccc5c67)cc43)[C@@H]2C)cc1,2.33
14,CO[C@@H]1COC(=O)CC=C[C@H](C)COC(=O)[C@H](Cc2ccccc2)NC(=O)CC=C[C@H]1C,1.5
15,CCOC(=O)C[C@H]1[C@H](OC(=O)Cc2ccc3c(c2)OCO3)[C@@H](NC(=O)CC(C)C)c2cc(OCCCO)ccc2N1C(=O)c1ccccc1,1.91
16,CO[C@@H]1COC(=O)[C@H](COCc2ccccc2)NC(=O)CC=C[C@@H](C)[C@H](OC)COC(=O)[C@H](COCc2ccccc2)NC(=O)CC=C[C@H]1C,0.952
17,CC/C=C/C(=O)N(C[C@@H]1CCCO1)[C@@H]1CC(C(=O)NCCO)=C[C@H](Oc2c(I)cc(CO)cc2OC)[C@H]1O,1.91
18,CCC1=C2CN(Cc3ccccc3Br)[C@@H]([C@@H](O)Cc3ccccc3)C2C=CCC1 (stereo not given in full),-0.7

row,SMILES,z-score
1,CC(=O)NCCCC[C@@H]1NC(=O)[C@@H]2C[C@H](C(=O)NCCCCCNC(=O)CS)[C@H](c3ccc(O)cc3)N2C1=O,1.18
2,C=C(C)[C@@H]1CC=C(C(O)C2C=CC3C(=O)NC(=O)C3N2Nc2ccccn2)CC1 (stereo not given in full),0.781
3,CCCC=C(CCC)[C@@H](NC(=O)c1ccc(C(F)(F)F)cc1)c1ccccc1,-2.54
4,CO[C@@H]1COC(=O)[C@H](C)NC(=O)CC=C[C@@H](C)[C@H](NS(=O)(=O)c2ccc(C)cc2)COC(=O)CC=C[C@@H]1C,1.43
5,COC(=O)C1=C(C)N(Cc2ccccc2)c2c(C(=O)OC)c(C(=O)OC)c(C(=O)OC)c(=O)n2[C@@H]1c1ccccc1,0.813
6,CO[C@H]1COC(=O)[C@@H](Cc2ccccc2)NC(=O)[C@@H](C)COC(=O)CC=C[C@@H]1C,1.3
7,CC(C)NC(=O)[C@@]1(Cc2ccccc2I)c2ccccc2C(=O)N(C2CCCCC2)[C@H]1c1ccc(CO)cc1,-0.105
8,COc1ccc([Si](C)(C)[C@H]2[C@H](CC(=O)N3Cc4ccccc4C[C@H]3CO)O[C@@]3(C(=O)N(Cc4cccc(N5CCOC5=O)c4)c4ccccc43)[C@@H]2C)cc1,2
9,O=C1NC(=O)C2C1C=CC(C(O)C=Cc1ccc([N+](=O)[O-])cc1)N2Nc1ccccn1 (stereo not given),0.361
10,CO[C@H]1COC(=O)CC=C[C@H](C)[C@@H](OC)COC(=O)CC=C[C@@H]1C,1.35
11,COc1cc(Cc2cc3c(c(CCc4ccccc4)n2)[Si](C(C)C)(C(C)C)OC3)cc(OC)c1OC,1.51
12,NC(=O)NCC#Cc1ccc2c(c1)[C@]1(C(=O)N2)[C@H](C(N)=O)[C@H]2C(=O)O[C@H](c3ccccc3)[C@H](c3ccccc3)N2[C@@H]1c1ccccc1OCCO,-0.525
13,COCCOC(=O)N1C(=O)[C@@]2(c3cc(C#CCNC(N)=O)ccc31)[C@H](C(=O)N1CCCCCCC1)[C@H]1C(=O)O[C@H](c3ccccc3)[C@H](c3ccccc3)N1[C@@H]2c1ccccc1OCCO,-0.751
14,C=CCC(OC(C)=O)[C@@H]1[C@@H](N(Cc2ccc(-c3ccccc3)cc2)C(=O)c2ccc(-c3ccccc3)cc2)c2cc(OCCCO)ccc2N1C(=O)Cc1ccc(OC)cc1 (stereo not given in full),0.764
15,C[C@H]1C2[C@H](Cc3ccccc3)NC(=O)[C@]23C(=O)N[C@H](Cc2ccccc2)C(=O)N[C@@H](Cc2ccccc2)C(=O)NC/C=C\C/C=C/C3[C@@H]2O[C@]12C (stereo not given in full),0.298
16,CCOC(=O)C1=C[C@@H](c2ccccc2)N(S(=O)(=O)c2ccc(C)cc2)[C@H]1c1ccc(F)cc1,0.994
17,CC(C)[Si](OCCCNS(=O)(=O)c1ccc(Br)cc1)(C(C)C)C(C)C,-0.87

# — PubChem BioAssay
